These results are taken from PubChem BioAssay (NCATS).

SMILES strings stand for the structures. Results filed as inconclusive are left out. Active and inactive are the calls of the source. Unless noted, calls follow the shape of the full dose curve.

For test [1], the target named is Bile acid receptor (Homo sapiens) (UniProt Q96RI1). In words: qHTS assay for small molecule antagonists of farnesoid X receptor signaling (AID 588526). Also: % is scaled to controls: 0 for no effect and ±100 for the full control effect. The procedure, abridged: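 Antagonist mode: titrated compounds tested against chenodeoxycholic acid stimulation (normalized to 50 uM CDCA and DMSO) in GeneBLAzer HEK293T cells for 16 h. Beta-lactamase read by CCF4 fluorescence; IC50 from Hill fits.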

The target of test [2] is Glucocorticoid receptor (Homo sapiens) (UniProt P04150). The test can be described thus: qHTS assay for small molecule agonists of glucocorticoid receptor signaling (AID 588532; active = well fitted curve in the direction sought with a large enough effect in the signal ratio, with a control signal flat; the % refers to the signal ratio;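 also: 100% = dexamethasone at 0.1 µM and 0% = DMSO only wells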). The note with it: HeLa MMTV-bla, beta-lactamase ratio, agonist, 18 h; stronger effect = higher value; percent of dexamethasone control, DMSO zero. In a few lines:
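HeLa GRE-bla reporter cells; 18 h compound exposure at 37 C; 2 h CCF4 loading at room temperature; fluorescence at 460 and 530 nm; EC50 by Hill equation.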
In general terms: In qHTS, concentration-response curves come from the screen itself.

The target is the same in test [3]. The test can be described thus: qHTS assay for small molecule antagonists of glucocorticoid receptor signaling (AID 588533; active = well fitted inhibition curve with a large enough effect in the signal ratio, with a control signal flat, not every such curve was filed as active; the % refers to the signal ratio; also: % is scaled to controls: 0 for no effect and ±100 for the full control effect). In a few lines:
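Antagonist-mode qHTS: compound titrations added to GRE-bla HeLa cells, then dexamethasone 2 nM final; 18 h, 37 C. CCF4 FRET fluorescence normalized to dexamethasone and DMSO; IC50 from Hill fit.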

Test [4] concerns the target Peroxisome proliferator-activated receptor gamma (Homo sapiens) (UniProt P37231). In words: qHTS assay for small molecule agonists of peroxisome proliferator-activated receptor gamma signaling (AID 588536; active = well fitted curve in the direction sought with a large enough effect in the signal ratio, with a control signal flat, not every such curve was filed as active; the % refers to the signal ratio;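 also: 0% = DMSO basal wells and 100% = rosiglitazone at 2 µM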). In a few lines: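 Test agents, titrated, stimulated HEK293 UAS-bla cells overnight (16 h, 37 C). Substrate CCF4 was then added for two hours at room temperature before fluorescence reading.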

For test [5] the target is unchanged. The test can be described thus: qHTS assay for small molecule antagonists of peroxisome proliferator-activated receptor gamma signaling (AID 588537; active = well fitted inhibition curve with a large enough effect in the signal ratio, with a control signal flat, not every such curve was filed as active; the % refers to the signal ratio;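 also: reporter cells co-stimulated with 50 nM rosiglitazone agonist during compound treatment; % of control where 0% means no effect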). The procedure, abridged: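 Step one: plate 3000 HEK293 UAS-bla cells per well in medium with 1% stripped serum and hold 6-6.5 h at 37 C. Step two: add compound and 50 nM agonist for 16 h. Step three: CCF4 loading, fluorescence read.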

Test [6] concerns the target Vitamin D3 receptor (Homo sapiens) (UniProt P11473). In words: qHTS assay for small molecule antagonists of vitamin D receptor signaling (AID 588541).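 Also: receptor activated by calcitriol during compound treatment; series mostly up to about 77 µM; % is scaled to controls: 0 for no effect and ±100 for the full control effect.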 The procedure, abridged:
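VDR-UAS-bla HEK293T cells in 2% charcoal-stripped FBS were stimulated with 1-alpha,25-dihydroxyvitamin D3 (3 nM final) plus compound for 16 h at 37 C. The beta-lactamase CCF4 readout was normalized to 50 nM agonist and DMSO, and Hill fits gave IC50.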

Test [7] shares this target. In words: qHTS assay for small molecule agonists of vitamin D receptor signaling (AID 588543).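 Also: 0% = DMSO basal and 100% = reference agonist control.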 In a few lines: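 GeneBLAzer VDR-UAS-bla HEK293T cells in 2% charcoal-stripped FBS medium were dosed with compound titrations for 16 h at 37 °C; CCF4 β-lactamase readout (405 nm ex, 460/530 nm em). EC50 and efficacy from Hill fits, normalized to 50 nM calcitriol (100%) and DMSO (0%).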

Test [8] is described as follows: qHTS assay for small molecule agonists of retinoid X receptor alpha signaling (AID 588544).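 As to activation: 0% = DMSO basal wells and 100% = reference agonist.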 The note with it: HEK293T RXRa-UAS-bla, beta-lactamase reporter, 18 h; 530 nm emission.
Test [9] concerns the target Retinoic acid receptor RXR-alpha (Homo sapiens) (UniProt P19793). The description is as above.
A short description of test [10]: qHTS assay for small molecule antagonists of retinoid X receptor alpha signaling (AID 588546; active = well fitted inhibition curve with a large enough effect in the signal ratio, with a control signal flat, not every such curve was filed as active; the % refers to the signal ratio;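 also: cells stimulated with 9-cis-retinoic acid as agonist; % is scaled to controls: 0 for no effect and ±100 for the full control effect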). The note with it: HEK293T RXRa-UAS-bla, beta-lactamase ratio, antagonist mode; measured here: W530 green channel, cytotoxicity proxy. In a few lines: (§1)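 Beta-lactamase reporter inhibition, read as CCF4 fluorescence ratio (ex 405, em 460/530 nm) after 2 h at RT. HEK293T UAS-bla cells, 2500/well, were stimulated with 9-cis-RA at 500 or 100 nM final alongside test compound for 18 h at 37 C.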

Test [11] addresses Retinoic acid receptor RXR-alpha (Homo sapiens) (UniProt P19793). The description is as above. The note with it: HEK293T RXRa-UAS-bla, beta-lactamase ratio, antagonist mode. The procedure, abridged: as §1
In test [12] the target is Thyroid hormone receptor beta (Homo sapiens) (UniProt P10828). In words: qHTS assay for small molecule antagonists of thyroid hormone receptor beta signaling (AID 588547; active = well fitted inhibition curve with a large enough effect in the signal ratio, with a control signal flat, not every such curve was filed as active; the % refers to the signal ratio). Particulars: TR-UAS-bla HEK293, beta-lactamase ratio, antagonist mode, 18 h. The procedure, abridged:
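TR-UAS-bla GripTite HEK293 cells in 2% charcoal/dextran FBS medium; compounds 0.59 nM to 92 uM with T3 at 0.4nM final, 18 h at 37 C. Beta-lactamase read by CCF4 fluorescence (460/530 nm); Hill fits gave IC50 and efficacy.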

The nature of test [13]: qHTS assay for small molecule agonists of the antioxidant response element (ARE) signaling pathway (AID 651741; active = well fitted activation curve with a large enough effect in the signal ratio; the % refers to the signal ratio; also: potency is read from the fitted curve at half-maximal effect; as to activation: % of control where 0% means no effect). In a few lines: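 HepG2 ARE-bla cells plated at 2,000 cells/well and incubated 5 h at 37 C/5% CO2 received 23 nL compound in DMSO. After 16 h at 37 C, LiveBLAzer B/G FRET substrate was applied for 2 h at room temperature and fluorescence read.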
Test [14] in a line: qHTS assay for small molecule activators of the p53 signaling pathway (AID 651743; active = well fitted activation curve with a large enough effect in the signal ratio, not every such curve was filed as active; the % refers to the signal ratio; also: series mostly up to about 92 µM; % of control where 0% means no effect). The note with it: HCT-116 p53RE-bla, beta-lactamase FRET ratio, 16 h; stronger effect = higher value. The procedure, abridged:
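HCT-116 p53RE-bla, 4,000 cells/well; 5 h settle; cpd/DMSO 16 h, 37 C; LiveBLAzer B/G 2 h RT; fluorescence intensity.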

A short description of test [15]: qHTS assay for small molecule antagonists of peroxisome proliferator-activated receptor delta signaling (AID 588535; active = well fitted inhibition curve with a large enough effect in the signal ratio, with a control signal flat, not every such curve was filed as active; the % refers to the signal ratio;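 as to max response: cells co-treated with a PPAR-delta agonist as stimulator during compound exposure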). The note with it: HEK293T PPARd-UAS-bla, beta-lactamase FRET ratio, 18 h; 460 nm channel. The procedure, abridged: (§2)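 Cells were seeded at 4000 per well in assay medium containing 2% charcoal/dextran FBS and held 5 hrs at 37 C. Compounds were then added for 18 hrs. CCF4 substrate was applied for 2 hrs at room temperature before fluorescence reading.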

The target of test [16] is Peroxisome proliferator-activated receptor delta (Homo sapiens) (UniProt Q03181). The test is described as above. In a few lines: as §2
The target of test [17] is Thyroid hormone receptor beta (Homo sapiens) (UniProt P10828). The test can be described thus: qHTS assay for small molecule agonists of thyroid hormone receptor beta signaling (AID 588545). In a few lines: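 In this cell-based screen, titrated compounds act on HEK 293 cells held in medium with 2% charcoal/dextran FBS, NEAA and pyruvate for 18 hrs at 37 C. Responses are expressed relative to T3 (10 nM) as 100% and basal DMSO as 0%.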

Test [18] addresses Voltage-gated inwardly rectifying potassium channel KCNH2 (Homo sapiens) (UniProt Q12809). The test can be described thus: qHTS Assay for Small Molecule Inhibitors of the Human hERG Channel Activity (AID 588834; active = well fitted inhibition curve with a large enough effect;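 also: top concentration of the series differs between compounds; % is scaled to controls: 0 for no effect and ±100 for the full control effect; lower thallium flux fluorescence means stronger hERG block; nearly all actives have a fitted effect of over 50% in size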). In a few lines:
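U2OS cells transduced with hERG via BacMam (MOI ~100), plated 2000/well, loaded with FluxOR thallium dye, compound ~10 min, then stimulation buffer; fluorescence decrease read kinetically; AC50 from Hill fits.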

A short description of test [19]: qHTS assay for small molecule activators of the nuclear factor-kappa B (NF-kB) signaling pathway (AID 651749; active = well fitted activation curve with a large enough effect in the signal ratio; the % refers to the signal ratio; also: series mostly up to about 77 µM; % of control where 0% means no effect). Particulars: NF-kB-bla ME-180 cells, beta-lactamase FRET ratio, 16 h; stronger effect = higher value. The procedure, abridged:
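Incubation lasted 16 hr at 37C in 5% CO2 after 23 nL compound addition to ME-180 NF-kB-bla cells. Activation appears as beta-lactamase-mediated FRET loss.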

Chain of Peroxisome proliferator-activated receptor delta (Homo sapiens) (Q03181 whole entry, looked up): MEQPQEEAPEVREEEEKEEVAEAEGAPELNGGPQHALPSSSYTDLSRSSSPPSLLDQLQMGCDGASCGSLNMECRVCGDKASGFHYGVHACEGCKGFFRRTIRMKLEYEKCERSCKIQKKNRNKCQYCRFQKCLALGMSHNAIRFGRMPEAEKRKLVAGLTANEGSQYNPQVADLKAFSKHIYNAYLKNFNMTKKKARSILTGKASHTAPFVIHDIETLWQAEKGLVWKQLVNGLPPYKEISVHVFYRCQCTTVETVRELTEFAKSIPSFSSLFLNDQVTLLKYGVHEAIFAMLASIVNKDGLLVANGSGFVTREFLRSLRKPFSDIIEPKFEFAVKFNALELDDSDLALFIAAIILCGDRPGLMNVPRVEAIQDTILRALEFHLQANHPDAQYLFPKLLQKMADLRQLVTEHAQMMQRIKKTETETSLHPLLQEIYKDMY
Chain of Thyroid hormone receptor beta (Homo sapiens) (P10828 whole entry, looked up): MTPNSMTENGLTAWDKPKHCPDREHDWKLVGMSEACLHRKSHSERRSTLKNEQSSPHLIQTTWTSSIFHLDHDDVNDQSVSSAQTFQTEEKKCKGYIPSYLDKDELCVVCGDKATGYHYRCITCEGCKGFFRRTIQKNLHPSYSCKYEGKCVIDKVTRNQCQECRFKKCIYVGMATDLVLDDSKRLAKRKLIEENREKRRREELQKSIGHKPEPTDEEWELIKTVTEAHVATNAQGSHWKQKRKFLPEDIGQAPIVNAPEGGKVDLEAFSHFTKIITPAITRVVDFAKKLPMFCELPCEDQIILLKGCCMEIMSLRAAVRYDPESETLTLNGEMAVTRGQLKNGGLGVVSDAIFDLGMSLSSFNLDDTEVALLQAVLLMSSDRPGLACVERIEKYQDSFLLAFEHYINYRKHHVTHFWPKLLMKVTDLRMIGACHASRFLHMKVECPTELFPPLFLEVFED
Chain of Glucocorticoid receptor (Homo sapiens) (P04150 whole entry, looked up): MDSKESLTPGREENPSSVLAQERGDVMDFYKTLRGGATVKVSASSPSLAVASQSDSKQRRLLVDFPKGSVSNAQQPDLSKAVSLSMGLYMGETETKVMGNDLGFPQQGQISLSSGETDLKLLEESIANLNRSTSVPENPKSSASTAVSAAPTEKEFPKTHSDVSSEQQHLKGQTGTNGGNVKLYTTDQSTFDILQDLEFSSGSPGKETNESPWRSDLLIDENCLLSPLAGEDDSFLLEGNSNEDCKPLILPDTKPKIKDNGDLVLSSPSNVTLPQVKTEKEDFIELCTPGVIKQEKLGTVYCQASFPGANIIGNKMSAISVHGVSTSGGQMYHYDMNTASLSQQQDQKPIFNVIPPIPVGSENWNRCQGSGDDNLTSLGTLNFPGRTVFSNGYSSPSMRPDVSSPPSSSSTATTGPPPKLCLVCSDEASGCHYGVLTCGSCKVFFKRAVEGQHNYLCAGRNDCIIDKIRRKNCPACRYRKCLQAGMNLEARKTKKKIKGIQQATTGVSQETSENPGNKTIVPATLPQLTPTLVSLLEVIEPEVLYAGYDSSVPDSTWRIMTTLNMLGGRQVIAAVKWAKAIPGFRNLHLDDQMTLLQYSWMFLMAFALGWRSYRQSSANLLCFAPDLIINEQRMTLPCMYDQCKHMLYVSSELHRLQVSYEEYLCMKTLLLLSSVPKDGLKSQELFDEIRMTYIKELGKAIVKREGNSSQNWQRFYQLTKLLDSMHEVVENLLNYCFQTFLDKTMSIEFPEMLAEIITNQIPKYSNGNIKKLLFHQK
Chain of Vitamin D3 receptor (Homo sapiens) (P11473 whole entry, looked up): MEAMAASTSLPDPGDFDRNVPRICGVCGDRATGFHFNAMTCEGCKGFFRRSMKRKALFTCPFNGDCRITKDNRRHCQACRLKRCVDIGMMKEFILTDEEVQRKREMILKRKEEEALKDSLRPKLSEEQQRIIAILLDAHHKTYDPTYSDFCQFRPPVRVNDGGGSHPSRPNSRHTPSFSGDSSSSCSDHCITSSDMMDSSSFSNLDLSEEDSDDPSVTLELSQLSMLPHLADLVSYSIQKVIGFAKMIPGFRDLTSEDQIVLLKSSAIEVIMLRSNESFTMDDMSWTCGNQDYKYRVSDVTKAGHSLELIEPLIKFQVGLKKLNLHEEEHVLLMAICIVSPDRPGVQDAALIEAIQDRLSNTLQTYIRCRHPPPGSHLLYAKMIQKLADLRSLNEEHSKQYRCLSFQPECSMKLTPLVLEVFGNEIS
Chain of Voltage-gated inwardly rectifying potassium channel KCNH2 (Homo sapiens) (Q12809 whole entry, looked up): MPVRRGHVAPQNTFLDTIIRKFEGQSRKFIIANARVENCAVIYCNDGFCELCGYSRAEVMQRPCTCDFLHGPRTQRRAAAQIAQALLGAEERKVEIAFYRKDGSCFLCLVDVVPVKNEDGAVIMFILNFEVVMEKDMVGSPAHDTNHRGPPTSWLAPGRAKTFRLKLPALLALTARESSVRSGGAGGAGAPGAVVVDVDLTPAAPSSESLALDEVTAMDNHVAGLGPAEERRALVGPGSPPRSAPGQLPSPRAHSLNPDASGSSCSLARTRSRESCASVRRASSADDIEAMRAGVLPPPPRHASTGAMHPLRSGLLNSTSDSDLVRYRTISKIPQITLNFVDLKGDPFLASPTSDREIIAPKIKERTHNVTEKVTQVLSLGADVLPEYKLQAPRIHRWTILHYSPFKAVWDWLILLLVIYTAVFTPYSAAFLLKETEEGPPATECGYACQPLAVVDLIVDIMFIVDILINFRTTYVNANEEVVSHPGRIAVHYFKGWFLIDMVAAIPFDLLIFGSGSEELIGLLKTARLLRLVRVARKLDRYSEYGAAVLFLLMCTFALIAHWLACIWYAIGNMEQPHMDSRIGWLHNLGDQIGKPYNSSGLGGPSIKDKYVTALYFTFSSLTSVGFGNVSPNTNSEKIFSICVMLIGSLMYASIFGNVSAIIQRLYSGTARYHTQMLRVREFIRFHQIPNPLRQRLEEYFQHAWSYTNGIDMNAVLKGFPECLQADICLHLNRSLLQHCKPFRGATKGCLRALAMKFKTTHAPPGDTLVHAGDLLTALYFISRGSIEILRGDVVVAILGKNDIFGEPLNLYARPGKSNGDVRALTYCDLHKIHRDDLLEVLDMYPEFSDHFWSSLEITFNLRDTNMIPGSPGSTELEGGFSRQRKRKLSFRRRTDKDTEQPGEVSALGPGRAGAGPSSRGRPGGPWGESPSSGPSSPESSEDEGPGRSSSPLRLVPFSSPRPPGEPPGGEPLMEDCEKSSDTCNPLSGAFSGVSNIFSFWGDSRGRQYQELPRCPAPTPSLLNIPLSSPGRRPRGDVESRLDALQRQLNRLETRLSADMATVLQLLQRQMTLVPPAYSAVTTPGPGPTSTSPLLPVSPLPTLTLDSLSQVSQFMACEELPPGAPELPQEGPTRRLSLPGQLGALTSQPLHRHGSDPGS
Chain of Bile acid receptor (Homo sapiens) (Q96RI1 whole entry, looked up): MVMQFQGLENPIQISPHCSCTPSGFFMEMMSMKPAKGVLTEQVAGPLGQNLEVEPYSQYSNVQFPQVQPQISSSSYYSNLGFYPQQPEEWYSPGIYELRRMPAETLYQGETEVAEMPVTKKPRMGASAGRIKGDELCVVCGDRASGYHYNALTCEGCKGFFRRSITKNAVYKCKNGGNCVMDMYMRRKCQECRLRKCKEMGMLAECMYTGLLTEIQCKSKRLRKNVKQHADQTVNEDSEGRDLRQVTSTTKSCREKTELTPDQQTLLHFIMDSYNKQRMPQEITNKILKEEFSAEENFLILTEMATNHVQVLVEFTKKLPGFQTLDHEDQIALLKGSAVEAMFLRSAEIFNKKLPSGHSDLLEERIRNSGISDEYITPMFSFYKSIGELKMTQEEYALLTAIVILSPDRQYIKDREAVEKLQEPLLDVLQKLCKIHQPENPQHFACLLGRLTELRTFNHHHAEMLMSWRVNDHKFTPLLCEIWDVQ
Chain of Peroxisome proliferator-activated receptor gamma (Homo sapiens) (P37231 whole entry, looked up): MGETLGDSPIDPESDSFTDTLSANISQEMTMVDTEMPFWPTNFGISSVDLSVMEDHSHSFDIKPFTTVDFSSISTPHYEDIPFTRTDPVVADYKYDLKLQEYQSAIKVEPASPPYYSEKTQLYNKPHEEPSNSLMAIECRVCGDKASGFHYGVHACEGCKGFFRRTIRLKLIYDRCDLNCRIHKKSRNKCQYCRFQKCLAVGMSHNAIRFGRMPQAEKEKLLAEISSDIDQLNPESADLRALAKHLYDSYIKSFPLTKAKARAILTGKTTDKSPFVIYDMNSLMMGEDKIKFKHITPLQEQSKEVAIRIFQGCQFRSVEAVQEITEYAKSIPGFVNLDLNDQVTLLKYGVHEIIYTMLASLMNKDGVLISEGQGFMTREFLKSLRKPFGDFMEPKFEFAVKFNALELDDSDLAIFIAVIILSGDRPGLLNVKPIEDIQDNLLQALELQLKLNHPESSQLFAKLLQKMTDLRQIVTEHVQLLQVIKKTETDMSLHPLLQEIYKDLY
Chain of Retinoic acid receptor RXR-alpha (Homo sapiens) (P19793 whole entry, looked up): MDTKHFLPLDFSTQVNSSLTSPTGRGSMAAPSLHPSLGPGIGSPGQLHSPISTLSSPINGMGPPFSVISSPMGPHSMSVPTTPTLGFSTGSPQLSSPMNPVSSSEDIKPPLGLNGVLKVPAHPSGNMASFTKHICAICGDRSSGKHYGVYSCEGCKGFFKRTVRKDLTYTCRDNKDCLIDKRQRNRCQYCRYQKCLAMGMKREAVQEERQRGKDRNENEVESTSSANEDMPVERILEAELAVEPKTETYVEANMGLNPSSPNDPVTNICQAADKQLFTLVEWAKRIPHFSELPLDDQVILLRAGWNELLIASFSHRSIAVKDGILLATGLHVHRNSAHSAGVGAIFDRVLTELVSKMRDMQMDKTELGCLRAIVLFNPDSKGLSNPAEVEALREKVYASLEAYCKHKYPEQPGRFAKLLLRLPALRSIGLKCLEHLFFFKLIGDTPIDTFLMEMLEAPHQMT

For `NC(N)=S`, the result in test [1], in [3], in test [4], in test [5], in test [6] and in test [7] was inactive. Moreover, the outcome in [9] was inactive. For the same compound, the activation in test [2] is 1.8% (inactive); in [14], -1.07% (inactive). The results for the max response in test [8], in test [10] and in [11] were -8.98%, 10% and 4.07% (inactive), respectively. The activity change % (negative = inhibition) in test [12] was -6.09% (inactive). Besides, in test [13], the Potency result was “inactive”.

Take `CCc1ccccc1O`: the compound was called inactive in test [1], in [3], in test [4], in test [5], in test [6] and in test [7]. Besides, the result in [9] and in [17] was inactive. Also, the activation in [2] was 4.35% (inactive); in test [19], 0.236% (inactive). The max response is -32.1% in [15], -12.3% in [8], -5.98% in test [10] and 5.77% (inactive) in test [11]. Besides, the Potency result in test [16] and in test [18] was “inactive” in each case.

Turning to `CCCCCCCCCCCCC1CO1` (centres undefined), the call in test [1], in [3], in test [4], in test [5], in test [9] and in [17] was inactive. In addition, the activation in [2] is 0.241% (inactive); in [19], 0.702% (inactive). In addition, the results for the max response in [15], in test [8] and in [10] were -13.1%, -5.24% and -6.03%, respectively. The Potency result in test [16] and in test [18] was “inactive” each time. Moreover, the activity change % (negative = inhibition) in [12] was -0.964% (inactive).

`CC(=O)c1cccc([N+](=O)[O-])c1`: the call in test [1], in [3], in test [4], in test [6], in [9] and in test [17] was inactive. Further, the activation in [2] is 1.38% (inactive); in test [14], -3.72% (inactive). Also, the max response in test [15] is 13.5%; in test [8] it was -6.78%; in test [10], 3.27%; in test [11], 7.36% (inactive). For the same compound, the Potency result in [16], in test [18] and in [13] was “inactive” each time. In addition, the activity change % (negative = inhibition) in test [12] was 10.7% (inactive).

For the compound `Cc1ccccc1C(N)=O`, the call in test [1], in test [3], in test [4], in [5], in test [9] and in test [17] was inactive. In addition, the results for the activation in test [2], in [14] and in test [19] were -0.107% (inactive), 1.09% (inactive) and 1.42% (inactive), respectively. The max response in test [15] was 16.7%; in test [8], -6.32%; in test [10], 9.22%; in test [11], 7.98% (inactive). In addition, the Potency result in [16] is “inactive”.

Regarding `C=Cc1ccc(C=C)cc1`, the compound was called inactive in test [1], in test [3], in test [4], in test [6], in [7] and in [9]. The compound was classed as inactive in test [17]. Also, the max response in test [15] was -5.46%; in test [8], -1.02%; in test [10], -3.44%; in test [11] it was 16.7% (inactive). In addition, the Potency entry in test [16], in test [18] and in [13] was “inactive” throughout. The activity change % (negative = inhibition) in [12] is -18.2% (inactive). Also, in test [19], the activation is 0.161% (inactive).

With `Oc1cccc(Nc2ccccc2)c1`, the result in [1], in test [3], in [4], in [9] and in test [17] was inactive. The activation in [2] is -7.34% (inactive); in [19] it was 0.49% (inactive). In addition, the max response in test [8] was -0.0784%. In addition, in [18], the Potency entry is “inactive”. For the same compound, the Potency in test [13] was 42.2 µM (active).

`Cc1nc2ccc(Cl)cc2[nH]1`: the result in test [1], in test [3], in test [4], in [5], in [7] and in test [9] was inactive. Also, in test [17], the compound was classed as inactive. Also, the max response was -24.2% in test [8], -9.52% in [10] and -12.1% (inactive) in [11]. The activity change % (negative = inhibition) in [12] is 9.04% (inactive). Also, the Potency entry in test [18] and in [13] was “inactive” in each case. The activation in [14] is -1.34% (inactive).
